Measured values from PubChem BioAssay AID2528 (National Center for Advancing Translational Sciences (NCATS), 2010).
Where “and” joins values, the source holds several entries; their conditions need not be identical. Equal entries are not always repeated. Hit rate of the full screen: of about 350,000 compounds, about 700 (0.2%) were called active. Only a selection was taken, and actives are over-represented in it overall. Values without a mark were called inactive. The call rests on the fitted dose curve; in most records, active means well fitted inhibition curve with a large enough effect; inconclusive means small, poorly fitted or top-dose-only effect; inactive means flat fitted curve, though single readings scatter. Bridge positions count the residues as written; N and C are the ends. Peptide text beside a SMILES is read from it.

Each compound was assayed against RecQ-like DNA helicase BLM (Homo sapiens) (UniProt P54132) (assay: qHTS Assay for Inhibitors of Bloom's syndrome helicase (BLM)). Conditions: recombinant BLM DNA unwinding, fluorescence dequenching; series mostly up to 56.1 µM; activity change, negative = inhibition: at the top concentration.
Text: Survival of cells and the faithful propagation of the genome depend on elaborate mechanisms of detecting and repairing DNA damage. Treatment of advanced cancer relies on radiation therapy or chemotherapy, which kill cancer cells by causing extensive DNA damage. It is often found, that cancer cells develop resistance to therapy through enhanced activity of DNA repair functions; this has led to an increased interest in developing drugs that interfere with DNA repair, which could sensitize cancer cells to conventional therapy.
This validation qHTS assay pertains to human BLM, which is important in resolving abnormal DNA structures formed during replication or homologous recombination. Shutting down the expression of BLM leads to chromosomal instability and higher radiation sensitivity in cultured cells.
The validation assay was a fluorescence quenching based kinetic qHTS for BLM Helicase DNA unwinding. The activity was measured as ATP-dependent separation of a 20-bp DNA duplex extended by 30-nt single-stranded tails (forked duplex). The forked DNA substrate was tagged with rhodamine fluorophore (carboxytetramethyl rhodamine, TAMRA) and BHQ-2 (Black Hole Quencher 2) dark quencher. Strand separation results in an increase in the fluorescence of TAMRA (excitation 525 nm, emission 598 nm). This substrate construct operates in a red-shifted region where very few compound library members have been noted to fluoresce (PubChem AIDs 593 and 594). An additional feature of the assay is the inclusion of 2.5 ug/ml poly (dIdC), to reduce interference by compounds such as DNA intercalators, a major source of false inhibitors.
Ian Hickson, University of Oxford
Opher Gileadi, Structural Genomics Consortium, University of Oxford
Screening Center PI: Austin, C.P.
Screening Center: NIH Chemical Genomics Center [NCGC]
Three uL of reaction buffer (25 mM Tris-HCl (pH 8.0), 5 mM NaCl, 2 mM MgCl2, 1mM DTT, 0.01% Tween- 20, and 2.5 ug/ml poly(dI-dC), including enzyme (50 nM BLM), were dispensed into a 1536-well Greiner black assay plate via solenoid-valve based nanoliter dispensers. Compounds (23 nl each in columns 5-48) and control (23 nl each in column 2 as dose-response) were transferred via a Kalypsys pintool equipped with a 1536-pin array. The plates were incubated for 15 min at room temperature, and then 1 ul of substrates (200 nM DNA and 2 mM ATP, final concentrations) was added to start the reaction. The plate was transferred into a ViewLux high-throughput CCD imager where the reaction progress was measured in a discontinuous kinetic mode (two reads spaced 2 hours apart, with intermediate room temperature incubation of the covered assay plate) by using standard red-fluorescence optics (excitation filter 525 nm, emission filter 598 nm). Enzyme-free and vehicle (DMSO) controls were included for signal normalization.
Further: nearly all actives have a fitted effect of over 35% in size.
Potency means the concentration at half of the fitted maximal effect.

Chain of RecQ-like DNA helicase BLM (Homo sapiens) (P54132 whole entry, looked up): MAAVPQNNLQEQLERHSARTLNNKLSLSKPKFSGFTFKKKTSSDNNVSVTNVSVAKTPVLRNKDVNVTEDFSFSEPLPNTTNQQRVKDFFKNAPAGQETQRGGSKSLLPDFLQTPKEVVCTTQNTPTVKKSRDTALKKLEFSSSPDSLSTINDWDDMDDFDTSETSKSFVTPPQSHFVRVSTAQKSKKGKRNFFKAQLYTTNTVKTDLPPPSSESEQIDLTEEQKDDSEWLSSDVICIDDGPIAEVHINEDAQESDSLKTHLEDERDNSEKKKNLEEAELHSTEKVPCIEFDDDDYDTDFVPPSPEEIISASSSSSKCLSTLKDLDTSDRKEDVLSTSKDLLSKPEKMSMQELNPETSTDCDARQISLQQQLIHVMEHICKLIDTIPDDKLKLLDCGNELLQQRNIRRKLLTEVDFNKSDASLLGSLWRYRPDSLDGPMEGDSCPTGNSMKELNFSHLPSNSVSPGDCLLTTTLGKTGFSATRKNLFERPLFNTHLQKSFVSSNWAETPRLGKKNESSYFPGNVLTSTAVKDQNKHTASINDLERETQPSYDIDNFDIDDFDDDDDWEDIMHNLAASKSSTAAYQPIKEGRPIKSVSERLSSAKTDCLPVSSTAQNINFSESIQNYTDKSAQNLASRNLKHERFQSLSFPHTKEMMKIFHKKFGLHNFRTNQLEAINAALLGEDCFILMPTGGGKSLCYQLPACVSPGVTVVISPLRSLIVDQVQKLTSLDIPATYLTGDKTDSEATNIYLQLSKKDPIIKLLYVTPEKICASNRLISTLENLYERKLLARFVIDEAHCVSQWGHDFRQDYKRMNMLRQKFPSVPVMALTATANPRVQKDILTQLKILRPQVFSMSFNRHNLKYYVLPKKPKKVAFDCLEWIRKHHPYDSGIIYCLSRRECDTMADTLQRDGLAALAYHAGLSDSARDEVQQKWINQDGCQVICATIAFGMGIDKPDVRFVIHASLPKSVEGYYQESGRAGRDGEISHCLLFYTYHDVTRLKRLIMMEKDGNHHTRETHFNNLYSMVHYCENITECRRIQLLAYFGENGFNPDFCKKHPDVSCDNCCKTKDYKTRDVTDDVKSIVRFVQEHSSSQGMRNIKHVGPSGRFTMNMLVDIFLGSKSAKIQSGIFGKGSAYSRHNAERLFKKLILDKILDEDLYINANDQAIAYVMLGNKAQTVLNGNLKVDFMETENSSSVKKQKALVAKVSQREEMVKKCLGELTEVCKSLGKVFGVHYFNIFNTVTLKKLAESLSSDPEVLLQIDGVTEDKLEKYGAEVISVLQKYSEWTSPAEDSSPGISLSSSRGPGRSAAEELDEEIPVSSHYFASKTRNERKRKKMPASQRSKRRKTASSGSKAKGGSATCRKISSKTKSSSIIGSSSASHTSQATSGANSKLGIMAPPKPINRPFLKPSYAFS

SMILES	activity change, negative = inhibition	Potency
COC(=O)C(C(=O)OC)[C@@H]1CCCC(=O)C1	-7.4% [at 12.4 µM]	–
C#CCC(C(=O)OC)(C(=O)OC)C(C[N+](=O)[O-])c1ccccc1 (configuration not stated)	0.0811% [at 12.4 µM]	–
Cc1ccc(CCNC(=O)C2CCN(c3nnc(-n4cccc4CNc4ccc(C)cc4)s3)CC2)cc1	-9.92%	–
CCc1nc(-c2cc(S(=O)(=O)N3CCN(c4ccc(OC)cc4)CC3)ccc2OC)no1	-13.5%	–
N#Cc1ccccc1-c1ccc2ncnc(NCc3cccnc3)c2c1	-6.8%	–
COC(=O)[C@@]1(Cc2ccc(F)cc2)[C@@H]2[C@@H](CC(=O)[C@H]2CC(=O)C(=O)N2CCCC2)CN1C(=O)c1ccccc1	-2.36%	–
C[C@H]1CC[C@H](C(=O)O)N[C@@H]1c1ccc(C#Cc2ccccc2)cc1	6.21% [at 12.4 µM]	–
Nc1nc2[nH]c(=O)c(=O)[nH]c2c(=O)[nH]1	5.91%	–
CC1CC[C@@]23CCC4(C)[C@@]5(C)CCC6C(C)(C)C(O)CC[C@@]6(C)C5C=C[C@@]4(OC2=O)C3C1C (some centres not stated)	-0.263%	–
NS(=O)(=O)c1ccc2nc(NC(=O)COc3ccccc3)sc2c1	–	inactive
Cn1c(N)c(C(=O)COC(=O)c2cc(C(F)(F)F)nc3c(C(F)(F)F)cccc23)c(=O)n(C)c1=O	-3.53%	–
C=C1C(=CC=C2CCC[C@@]3(C)[C@@H]2CC[C@H]3[C@H](C)CCCC(C)C)C[C@@H](O)C[C@@H]1O	-22.4%	–
O=C(c1ccncc1)N1CCC2(CCCN(C(c3ccccc3)c3ccccc3)C2)CC1	-8.72%	–
CC(C)CN1CCc2nc(-c3ccccc3)c3c(c2C1)COC(C)C3 (configuration not stated)	-4.43% [at 12.4 µM]	–
COc1ccc(NC(=O)COCc2cc(-c3ccco3)on2)cc1	0.68%	–
CC/C=C\C/C=C\C/C=C\C/C=C\C/C=C\C/C=C\CCC(=O)NCCc1ccc(O)c(O)c1	-0.801%	–
COc1ccc(NS(=O)(=O)c2cc3c4c(c2)CC(=O)N4CCC3)cc1Cl	1.48%	–
CN1C(=O)CN2CCc3ccccc3C2c2cc(Cl)ccc21 (configuration not stated)	3.82%	–
COC(=O)C1=C(C)N(Cc2ccccc2)C2=C3C(=O)N(c4ccccc4)C(=O)C3[C@@](O)(C(=O)OC)C(=O)N2C1c1ccccc1 (some centres not stated)	-3.25% [at 12.4 µM] and -3.97% [at 12.4 µM]	–
CC[C@]1([C@H]2O[C@@H]([C@@H]3O[C@](O)(CO)[C@@H](C)C[C@H]3C)C[C@H]2C)CC[C@@H]([C@]2(C)CC[C@@]3(C[C@@H](O)[C@@H](C)[C@@H]([C@H](C)[C@H](OC)[C@H](C)C(=O)O)O3)O2)O1	2.14% [at 21.4 µM]	–
COC(=O)N1C(/C=C/C=C/c2ccc(OC)cc2)=Cc2ccccc2C1CC(C)=O (configuration not stated)	-6.97% [at 12.4 µM]	–

SMILES	activity change, negative = inhibition	Potency
C[C@@H](O)[C@@H]1NC(=O)[C@H](CCCCN)NC(=O)[C@H](Cc2c[nH]c3ccccc23)NC(=O)[C@H](Cc2ccccc2)NC(=O)[C@H](Cc2ccccc2)NC(=O)[C@H](CC(N)=O)NC(=O)[C@H](CCCCN)NC(=O)[C@@H](NC(=O)[C@@H]2CCCN2)CSSC[C@@H](C(=O)N[C@@H](CCCCN)C(=O)O)NC(=O)[C@H](CO)NC(=O)[C@H](CO)NC(=O)[C@H](Cc2ccccc2)NC1=O (H-PCKNFFWKTFSSCK-OH; disulfide 2-13)	21.2%	–
CCOc1[nH]n(-c2ccc(Cl)cc2)c(=O)c1C=Nc1ccc(O)cc1	-10.3%	–
O=C(c1cc2c(s1)CCC2)N1CCN(c2ccccc2)CC1	–	12.6 µM (active)
CC1(C)OC2CO[C@]3(COS(N)(=O)=O)OC(C)(C)OC3C2O1 (some centres not stated)	-7.65%	–
COC(C)C(C(=O)OCC1=CCN2CC[C@H](O)[C@@H]12)C(C)C (some centres not stated)	3%	–
CC1(C)N=C(SCc2ccccc2Cl)c2ccccc2N1	-0.452%	–
O=P(O)(O)OC[C@H](O)CO	-13.5%	–
CC/C=C\C/C=C\C/C=C\C/C=C\C/C=C\C/C=C\CCC(=O)NC(C)C(=O)O (configuration not stated)	3.92%	–
COc1cc(OC)cc(-c2nnc(SCC(=O)Nc3ccc(C(=O)O)cc3)s2)c1	-4.98%	–
COC(=O)c1cc(NC(=O)c2sc3ccccc3c2Cl)cc(C(=O)OC)c1	-3.91%	–
COc1ccc(S(=O)(=O)c2c(Nc3cccc(Cl)c3)sc(C(=O)c3ccccc3)c2N)cc1	-4.89%	–
COc1ccc(-c2nc3c(c4c2C[C@H](c2ccccc2)OC4)CN(C(=O)c2cccnc2)CC3)c(C)c1	0.694% [at 12.4 µM]	–
O=C(O)C(c1ccccc1)N1C(=O)/C(=C\c2ccc(-c3cccc(Cl)c3)o2)SC1=S (configuration not stated)	–	22.4 µM (active)
C=CCN1c2ccccc2[C@]23C[C@@H](C(=O)OC)N(S(=O)(=O)c4ccc([N+](=O)[O-])cc4)C2=NC(C(=O)OC)=C(C(=O)OC)[C@H]13	-4.61% [at 12.4 µM]	–
CC(=O)OC1C([N+]2(C)CCCCC2)C[C@H]2C3CC[C@H]4C[C@H](OC(C)=O)C([N+]5(C)CCCCC5)CC4(C)C3CCC12C (some centres not stated)	112%	–
C=C/C1=C/Cc2ccccc2[C@H](C[N+](=O)[O-])C(C(=O)OC)(C(=O)OC)C1	1.77%	–
CCOc1ccc(NC(=O)c2ncoc2-c2ccco2)cc1	-4.8%	–
c1ccc2c(Nc3ccncc3)nc(-c3ccc4c(c3)OCO4)nc2c1	-15.1%	–
COCCNC(=O)Nc1ccc2nc(-c3ccco3)c(-c3ccco3)nc2c1	–	12.6 µM (active)
C=C(C)CNC(=S)N/N=C/c1ccccc1OCC(=O)O	2.68%	–
COc1ccccc1CNc1ccnc(-c2c(C)noc2C)n1	-3.97%	–
